{"source": "PubChem BioAssay (Tox21)", "note": "Records with an inconclusive call do not appear. Entries that show only a call come without a potency. Activity calls are given as the source filed them. Calls follow the shape of the dose curve; as a rule, active = well fitted cell-killing curve with a large enough effect in the repeat runs; inconclusive = weak or mixed curves, or effect the other way; inactive = no such curve, though single readings can be large or run the other way. Potency is read from the fitted curve at half-maximal effect.", "data": [{"test": "qHTS assay for identifying genotoxic compounds that show differential cytotoxicity against isogenic chicken DT40 cell lines with known DNA damage response pathways - wild type cell line (AID 743012); also: nearly all actives have a fitted effect of over 60% in size", "details": "DT40 wild type chicken cells viability, CellTiter-Glo, 40 h; series mostly up to 68.4 µM", "summary_of_the_method": "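First, wild type DT40 cells were plated at 300 per well and equilibrated about 0.5 h at 37 C/5% CO2. Next, compounds in DMSO were added and exposure lasted 40 h. Finally, CellTiter-Glo was added for 30 min at room temperature and luminescence recorded.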", "values": [{"molecule": "O=C(O)c1ccc(OCCn2ccnc2)cc1", "Potency": "inactive"}, {"molecule": "COc1ccc(CNCC(O)COc2ccc3[nH]c(=O)ccc3c2)cc1OC", "note": "(stereo unspecified)", "Potency": "inactive"}, {"molecule": "Cc1cc(C(=O)NNCc2ccccc2)no1", "Potency": "inactive"}, {"molecule": "Nc1ncnc(Nc2ccc(Cl)cc2)n1", "Potency": "inactive"}, {"molecule": "CCCCC(=O)OCC(=O)[C@]1(O)Cc2c(O)c3c(c(O)c2[C@@H](O[C@H]2C[C@H](NC(=O)C(F)(F)F)[C@H](O)[C@H](C)O2)C1)C(=O)c1c(OC)cccc1C3=O", "Potency": "1.5 µM (active)"}, {"molecule": "CCCCCCCCCCCCCCCCCCCCCCO", "Potency": "inactive"}, {"molecule": "O=C1NC(=O)[C@H]2[C@@H]1[C@@H]1C=C[C@H]2C1", "Potency": "inactive"}, {"molecule": "O=C(O)C1CCCN1", "note": "(stereo unspecified)", "Potency": "inactive"}, {"molecule": "NC(=O)OCC(O)COc1ccc(Cl)cc1", "note": "(stereo unspecified)", "Potency": "inactive"}, {"molecule": "COC(=O)CC[C@H](N)C(=O)O", "Potency": "inactive"}, {"molecule": "CC1(C)S[C@@H]2[C@H](NC(=O)C(C(=O)O)c3ccsc3)C(=O)N2[C@H]1C(=O)O", "note": "(stereo partly specified)", "Potency": "inactive"}, {"molecule": "CCOC(=O)Oc1c(OC)cc(C(=O)O[C@@H]2C[C@@H]3CN4CCc5c([nH]c6cc(OC)ccc56)[C@H]4C[C@@H]3[C@H](C(=O)OC)[C@H]2OC)cc1OC", "Potency": "10.1 µM (active)"}, {"molecule": "CC(O)CN(C)C", "note": "(stereo unspecified)", "Potency": "inactive"}, {"molecule": "CO[C@H]1O[C@@H]2O[C@@]3(C)CC[C@H]4[C@H](C)CC[C@@H]([C@H]1C)[C@@]24OO3", "Potency": "1.19 µM (active)"}, {"molecule": "CCCCCCCCCCCCCCCC(=O)O[C@@H]1[C@@H](O)[C@@H](O)[C@@H]([C@H](NC(=O)[C@@H]2C[C@@H](CCC)CN2C)[C@H](C)Cl)O[C@@H]1SC", "Potency": "inactive"}, {"molecule": "COc1ccccc1N1CCN(CCCC(=O)c2ccc(F)cc2)CC1", "Potency": "13.3 µM (active)"}]}]}
